Data published in PubChem BioAssay AID488890 (Southern Research Specialized Biocontainment Screening …, 2010).
About 1,300 (0.41%) of roughly 320,000 compounds were called active. Another 3% or so got no clear call; they are omitted. The rule behind the calls is not given here. The list is a sample of the results. Potency and affinity values are given separately.

Test: growth inhibition of non-replicating M. tuberculosis (AID 488890);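 note: plate controls were DMSO cells for no effect and high antibiotic wells for full effect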
Conditions: Mycobacterium tuberculosis non-replicating, at 25 µM, stronger effect = higher value

Structure (SMILES)	inhibition
O=C(Nc1nnc(C23CC4CC(CC(C4)C2)C3)s1)c1ccc(N2C(=O)CCC2=O)cc1	13.4%
COc1cc(NC(=S)N2CCOCC2)c(OC)cc1Cl	1.57%
CCOc1ccccc1NC(=O)C1CCCCN1S(=O)(=O)c1ccc(F)cc1 (centres undefined)	14.8%
COc1ccc(/C=C2\C(=O)NC(=O)N(Cc3ccccc3)C2=O)c(OC)c1OC	-15.4%
O=C(NCC(=O)N1CCN(Cc2ccc3c(c2)OCO3)CC1)c1ccccc1F	6.65%
N#C/C(N)=C(/C#N)N=Cc1cccc(Cl)c1	8.31%
CNC(=O)/C(C#N)=C/c1ccc(OCCOc2ccccc2)cc1	63.6%
Cn1cccc1/C=N\NC(=O)c1cncc(Br)c1	-6.5%
O=C(N/N=C/c1cccc([N+](=O)[O-])c1)c1cccc(Br)c1	-5.27%
CCOc1ccc(NC(C)C(=O)N/N=C/c2ccc([N+](=O)[O-])cc2)cc1 (centres undefined)	7.41%
CCOc1ccc(/C=N/NC(=O)CCC(=O)Nc2ccc(F)cc2)cc1	1.12%
CCOc1ccc(NC(=O)CCC(=O)N/N=C/c2ccc3c(c2)OCO3)cc1	12.5%
Cc1ccc(/C=N/NC(=O)C(C)Oc2ccccc2[N+](=O)[O-])s1 (centres undefined)	-10.9%
O=C(N/N=C/c1ccc(O)cc1)c1cncc(Br)c1	17.6%
O=C(N/N=C/c1ccc(Br)s1)c1cccc([N+](=O)[O-])c1	-22%
COC(=O)c1c(C)[nH]c(C(=O)CSc2nnnn2-c2ccccc2)c1C	-4%
O=C(COC(=O)c1ccccc1NC(=O)c1ccco1)NC1CCS(=O)(=O)C1 (centres undefined)	73.7%
O=C(COC(=O)C1CCN(C(=O)Nc2ccccc2)CC1)NCC(F)(F)F	-2.77%
CS(=O)(=O)N1CCC(C(=O)NCc2ccc(Cl)cc2)CC1	8.1%
COc1ccc(-n2nc3cc(C)c(NC(C)=O)cc3n2)cc1	1.69%
COC(=O)Cn1c(CN2CCN(C(=O)c3ccco3)CC2)nc2c1c(=O)n(C)c(=O)n2C	0.07%
O=P(Cc1cccc[n+]1[O-])(c1ccccc1)c1ccccc1	-13.7%

Structure (SMILES)	inhibition
CC(C)C(c1nnnn1Cc1ccccc1)N1CCN(Cc2ccc3c(c2)OCO3)CC1 (centres undefined)	31.2%
Cc1nc(SCC(=O)N2CCOCC2)c2c(=O)n(C)c(=O)n(CC(C)C)c2n1	-4.99%
Cc1ccccc1NCC(=O)N/N=C\C=C\c1cccc([N+](=O)[O-])c1	44%
Cc1onc(-c2ccccc2)c1C(=O)N/N=C/c1cccs1	51.2%
CCOC(=O)N/N=C\c1ccc(C)s1	-9.49%
O=C(N/N=C/c1ccc(Br)s1)c1ccc([N+](=O)[O-])cc1	10.3%
CCOC(=O)N/N=C/c1ccc(N2CCOCC2)s1	1.14%
O=C(NN=Cc1ccc(N2CCOCC2)s1)c1ccc([N+](=O)[O-])cc1	0.11%
Cc1ccccc1NCC(=O)N/N=C/c1ccc([N+](=O)[O-])cc1	10%
Cc1onc(-c2ccccc2)c1C(=O)N/N=C/c1ccc([N+](=O)[O-])c(O)c1	32%
CN(Cc1nc2ccccc2c(=O)[nH]1)C(=O)c1ccc(S(=O)(=O)N(C)C)cc1	-7.99%
Cc1ccc(Cc2c(C)c(C#N)c3[nH]c4ccccc4n3c2=O)cc1	55.7%
COc1ccc(S(=O)(=O)N2CCC(Nc3ccccc3Cl)CC2)cc1	35%
COc1ccc(NC(=O)CN(Cc2ccccc2)S(C)(=O)=O)c(OC)c1	6.99%
CO/N=C(\C)c1ncc(C(F)(F)F)cc1N1CCOCC1	-6.77%
Cc1ccc(C(=O)NC(NCC2CCCO2)C(Cl)(Cl)Cl)cc1 (centres undefined)	-8.87%
CC1CCCN(CCCNC(=O)c2ccc(N3CCCC3=O)cc2)C1 (centres undefined)	-2.78%
O=C(CCC(=O)N1CCN(c2ccccc2)CC1)Nc1nnc(C2CCCCC2)s1	-14.5%
O=C(CSc1nnc(COc2ccccc2F)n1-c1ccccc1)NC1CCS(=O)(=O)C1 (centres undefined)	-2.12%
Cc1ccc(NC(=S)N(CCN(C)C)Cc2cc3cc(C)ccc3[nH]c2=O)cc1	56.8%
COc1ccccc1CNC(=O)c1cnccn1	41.3%
O=C(N/N=C\c1cc(Br)c(Br)o1)c1cncc(Br)c1	-11.5%

Structure (SMILES)	inhibition
O=C(N/N=C/c1ccc(Br)s1)c1ccccc1[N+](=O)[O-]	88.6%
O=C(N/N=C/c1ccc(Cl)s1)c1ccccc1[N+](=O)[O-]	19.9%
COc1cc([N+](=O)[O-])cc(/C=N/NC(=O)c2cncc(Br)c2)c1O	10.5%
Cc1ccc(-c2cc(C(=O)OCn3nnc4ccccc4c3=O)c3ccccc3n2)cc1	-0.92%
CC1NC(=S)N(C2CCCCC2)C1=O (centres undefined)	7.51%
O=C1c2ccccc2C(=O)N1C1CCCCC1	-9.63%
COc1ccc2[nH]c(=O)c(CN(C(=O)c3cccnc3)c3ccc(C)c(C)c3)cc2c1	-6.7%
Cc1cccc(-c2nnc(SCc3ccccc3)o2)c1	64.4%
O=C(O)c1cccc(CSc2nnc(-c3ccco3)o2)c1	3.8%
Brc1ccc(-c2nnc(-c3ccco3)o2)cc1	9.05%
O=C(O)c1ccc(CSc2nnc(-c3ccco3)o2)cc1	3.82%
COc1ccccc1N1CCN(CC(O)COCc2cccs2)CC1 (centres undefined)	-4.29%
Cc1c(NC(=O)c2ccccc2NC(=O)COc2ccccc2)cccc1C(=O)O	4.87%
COc1cc2[nH]c(=O)n(C3CCCCC3)c(=O)c2cc1OC	6.65%
COc1c[nH]n(-c2ccccc2)c(=O)c1=O	3.41%
O=C(C1CC(=O)N(c2ccc(Cl)cc2)C1)N1CCOCC1 (centres undefined)	-7.5%
COc1ccc(OCC(=O)N/N=C2\CCCCc3ccccc32)cc1	22.5%
COc1ccc(OCC(=O)N/N=C2\CCCc3ccccc32)cc1	34.2%
Cc1c(Cl)c([N+](=O)[O-])nn1CC(=O)N1CCN(Cc2ccccc2)CC1	-5.75%
O=C(COc1c(Cl)cccc1Cl)NN1C(=O)CSC1=S	8.7%
C/C(=N\NC(=O)CCCNc1cccc(C)c1)c1ccncc1	-0.79%
C/C(=N\NC(=O)CCCNc1ccccc1)c1ccncc1	1.29%

Structure (SMILES)	inhibition
CCCCCCCC(=O)N/N=C(\C)c1cccnc1	-21.2%
CCCCCCCCCC(=O)N/N=C(\C)c1cccnc1	-3.96%
FC(F)C(F)(F)C1=CC(c2ccccc2)=NCCN1	12.6%
COc1ccc(CN(C(=O)c2ccco2)C2CCS(=O)(=O)C2)cc1 (centres undefined)	1.18%
Cn1cccc1/C=N/NC(=O)c1cc(-c2cccs2)nc2ccccc12	-12.1%
COc1ccc(CNC(=O)C(C)c2ccc([N+](=O)[O-])cc2)cc1 (centres undefined)	36.2%
COc1ccc(N2CCN(S(=O)(=O)c3ccc4c(c3)CC(C)N4C(=O)C3CC3)CC2)cc1 (centres undefined)	-6.48%
O=C(COC(=O)c1ccc([N+](=O)[O-])o1)c1ccccc1	22.4%
O=C(COC(=O)c1ccc([N+](=O)[O-])o1)NCc1ccccc1	49.8%
Cn1c(N)c(C(=O)COC(=O)c2ccc([N+](=O)[O-])o2)c(=O)n(C)c1=O	69.7%
O=C(OCC(=O)N1CCN(S(=O)(=O)c2ccc(Cl)cc2)CC1)c1ccc([N+](=O)[O-])o1	67.7%
O=C(OCC(=O)N1CCN(S(=O)(=O)c2ccccc2)CC1)c1ccc([N+](=O)[O-])o1	66.7%
COc1ccc(OC)c(C(=O)COC(=O)c2ccc([N+](=O)[O-])o2)c1	54.8%
CCc1ccc(C(=O)OCC(=O)c2c(N)n(CC(C)C)c(=O)n(C)c2=O)cc1	24.9%
COc1cc(C(=O)COC(=O)c2ccc([N+](=O)[O-])o2)cc(OC)c1OC	34.7%
COc1ccccc1C(=O)N1CCC(C(=O)c2ccc(F)cc2)CC1	5.17%
O=C(O)C1CCCN(S(=O)(=O)c2ccccc2[N+](=O)[O-])C1 (centres undefined)	-3.19%
CC(=O)c1cccc(NC(=O)CCc2nnc3ccc(N4CCN(C)CC4)nn23)c1	1.24%
COC(=O)c1[nH]nc(C(=O)OC(C)(C)C)c1-c1ccccc1	0.97%
COc1ccc(C(=O)NCC(C)NC(=O)c2ccc(OC)c(Br)c2)cc1Br (centres undefined)	-0.81%
CCC(Oc1ccc(F)cc1)C(=O)N1CCCCCCC1 (centres undefined)	-13.2%
COCCNC(=O)CS(=O)(=O)Cc1nc(-c2ccc(C)cc2)oc1C	-26%

Structure (SMILES)	inhibition
CCC(CO)Nc1ncnc2onc(-c3ccc(F)cc3)c12 (centres undefined)	-5.65%
Cc1nnsc1C(=O)N1CCN(c2cc(C(F)(F)F)ccn2)CC1	1.32%
Cc1ccc(N(C(=O)CS(=O)CC(=O)Nc2ccc(F)cc2)C(C)C(=O)NC(C)(C)C)cc1 (centres undefined)	-2.13%
CC1CCCCN1S(=O)(=O)c1ccc([N+](=O)[O-])cc1 (centres undefined)	-4.65%
Cc1ccc(NC(=O)COC(=O)Cn2c(C)csc2=O)cc1	7.46%
COCCn1c(C)cc(C(=O)COC(=O)c2cccc(O)c2)c1C	-6.95%
COCCn1c(C)cc(C(=O)COC(=O)c2ccc(S(=O)(=O)N(C)C)cc2)c1C	-12.9%
COc1ccc([N+](=O)[O-])cc1NC(=O)c1cncc(Br)c1	36.5%
CCOCCCNC(=O)C(c1ccccc1)N(Cc1ccc2c(c1)OCO2)C(=O)c1ccccc1O (centres undefined)	4.13%
Cc1cccc(C(=O)Nc2cccc(OC(=O)c3cccc(C)c3)c2)c1	51.4%
Cc1cccc(C(=O)Nc2cccc(OCC(=O)O)c2)c1	-11.3%
O=C(O)COc1cccc(NC(=O)c2ccccc2)c1	-6.49%
COC(=O)COc1cccc(NC(=O)c2cc(OC)cc(OC)c2)c1	58.8%
Cc1cccc(N(C(=O)c2snc(C(N)=O)c2N)C(C(=O)NCc2ccccc2)c2ccncc2)c1 (centres undefined)	11.8%
O=C(COc1ccc(-n2cnnn2)cc1)Nc1cccc(Cl)c1Cl	5.43%
Cc1nnc(N/N=C/c2ccccc2C(F)(F)F)n1N	3.91%
Cc1cc(Cl)nc(Cl)c1C(=O)NCCc1ccccc1	5.34%
CC(C)Cc1nnc(NC(=O)CCC(=O)Nc2ccc(Cl)cc2)s1	12.6%
CCc1nnc(NC(=O)CCS(=O)(=O)c2ccc(C)cc2)s1	77.7%
C=CCOC(=O)/C(=C\c1ccccc1)NC(=O)c1ccco1	-12.7%
C[C@H](NC(=O)c1nc[nH]c1C(=O)N1CCN(C(=O)OC(C)(C)C)CC1)C(=O)OC(C)(C)C	-4.48%
